Compounds without any hit were thinned out: in the full panel of roughly 83,000, 20% have a hit.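 How to read the values: 0–100, growth inhibition (40 = 60% inhibited); 0, no net growth; -100 to 0, cell death (-40 = 40% of starting cells died; -100 = all dead).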 Active and inactive are the calls of the source.
What follows are molecules tested on CCRF-CEM leukemia (assay: NCI-60 one-dose screen, 48 h (100 = growth as untreated, 0 = no growth, -100 = all killed)). Details: 10 µM unless noted.
Experimental: Growth inhibition of the CCRF-CEM human tumor cell line is measured as a screen for anti-cancer activity. Cells are grown in 96 well plates and exposed to the test compound for 48 hours. Compounds are tested at a single concentration, which is 10^-5 M for most compounds. The reported endpoint is percent growth (GI% or GIPRCNT), where numbers from 0 - 100% represent growth inhibition, and numbers from -100% - 0 represent cell death. For example, a value of 40 represents 60% growth inhibition. A value of 0 means no net growth occurred over the course of the experiment. A value of -40 indicates 40% of cells at the beginning of the experiment died by the end of the experiment. A value of -100 means all cells are dead at the end of the experiment.
NCI-60 Human Tumor Cell Lines Screen was performed using the standard one-dose NCI protocol, which is described in more detail at https://dtp.cancer.gov/discovery_development/nci-60/default.htm.
Compounds with GIPRCNT values below 10 were considered active. Activity score was based on GIPRCNT using the following formula: […]
Score is 0 for GIPRCNT values of 100 or above, 50 for GIPRCNT values of 0, and 100 for GIPRCNT values of -100.
With CCOC(=O)C(C(C)=O)c1nc2sc3cc(Cl)c(Cl)cc3n2c(=O)c1C#N (stereo not given) the growth was 96.7% (inactive). Nc1ccc2c(c1)Cc1cc(NC(=O)C(F)(F)F)ccc1-2 was tested, and the growth was 86.3% (inactive). C1=C[C@H]2O[C@@H]1c1ccc3[nH]ccc3c12 was tested, and the growth was 90.7% (inactive). With CCCCCn1sc(=O)n(Cc2ccc(CNC(=O)OCc3ccc4cccc(O)c4n3)cc2)c1=O the growth was 7.05% (active). O=S(=O)(c1ccc(N/N=C\c2ccccc2Cl)cc1)c1ccc(N/N=C/c2ccccc2Cl)cc1 was tested, and the growth was 75.9% (inactive). COc1ccc(C(=O)/C=C/c2ccccn2)c(O)c1 was tested, and the growth was 10.4% (inactive). In the case of CC(C)(C)OC(=O)N1C=C/C(=C\Cn2cc(-c3ccccc3)nn2)CC1, the growth is reported as 2.78% (active). For COc1cc(C)cc2oc3oc(=O)c(C(=O)c4cc5cc(Br)ccc5o4)cc3c(=O)c12, the growth was 120% (inactive). For CCCCCCCCCCCCCC[n+]1cccc(C(N)=O)c1, the growth was -18.8% (active). CCn1cc(-c2[nH]c(=S)ncc2-c2ccc(Cl)cc2)c(-c2ccc(Br)cc2)n1 was tested, and the growth was 97.8% (inactive). With Cn1cc(-c2noc(-c3cn(C)c4ncc(F)cc34)n2)c2ccccc21 the growth was 78% (inactive). CCN(CC)CCSC(=O)C(O)(c1ccccc1)C1CCCC1 (stereo not given) was tested, and the growth was 118% (inactive). In the case of CC1(C)CC[C@]2(C(N)=O)CC[C@]3(C)C(=CC[C@@H]4[C@@]5(C)C/C(=C/c6cccnc6)C(=O)C(C)(C)[C@@H]5CC[C@]43C)[C@@H]2C1, the growth is reported as 2.68% [100 µM] (active). For Cc1ccc(-c2cc(O)c(-c3ccc(C)cc3C)cc2O)c(C)c1, the growth was 39.5% (inactive). With COCCCNc1nc(NC(=O)c2cc(Br)cc(C(F)(F)F)c2)cc(-c2cccnc2)n1 the growth was 80.8% (inactive). Cc1ccccc1-n1nnc(C(=O)Nc2nc3ccc(F)cc3s2)c1C was tested, and the growth was 66.5% (inactive). CCCCOC(=O)c1c(C)[nH]c(/C=C2\N=C(c3ccc[nH]3)C=C2OC)c1C was tested, and the growth was 12.6% (inactive). With Nc1cccc2c1C(=O)c1cccc(NC(=O)c3ccccc3)c1C2=O the growth was 12.6% (inactive). With c1ccc(-c2nc(N3CCCNCC3)c3nc(-c4ccccc4)oc3n2)cc1 the growth was 12.7% (inactive). With COCCCNc1nc(NC(=O)c2cc(OC)cc(OC)c2)cc(-c2cccnc2)n1 the growth was 91.7% (inactive). With Nc1cc(C(=O)O)[nH]c(=S)n1 the growth was 94.5% (inactive). With CCCSc1nc(N)nc2nc[nH]c12 the growth was 115% (inactive). With CN(C)CCOc1ccc(/C(=C(/CCCl)c2ccccc2)c2ccccc2)cc1 the growth was -6.69% (active). Nc1nc(N)c2c(n1)NC(c1ccc(F)cc1)C1CCc3ccccc3C1=N2 (stereo not given) was tested, and the growth was 35.9% (inactive). In the case of COc1ccc(C(C(=O)O)c2ccc(OC)cc2)cc1, the growth is reported as 100% (inactive). In the case of O=C(C[n+]1ccn(CC(OCc2ccc(Cl)cc2Cl)c2ccc(Cl)cc2Cl)c1)c1ccc(F)cc1 (stereo not given), the growth is reported as -12.1% (active). O=C(NCCCNC(=O)OCc1ccc2cccc(O)c2n1)OCc1ccc2cccc(O)c2n1 was tested, and the growth was 6.81% (active). With CC[C@]1(O)CC2CN(CCc3c([nH]c4ccccc34)[C@@](C(=O)OC)(c3cc4c(cc3OC)N(C=O)[C@H]3[C@@](O)(C(=O)OC)[C@H](OC(C)=O)[C@]5(CC)C=CCN6CC[C@]43[C@@H]65)C2)C1 (stereo not given in full) the growth was 2.51% (active). Cc1cccc(C[C@H](NC(=O)Nc2ccc(Cl)cc2F)C(=O)N[C@@H]2C(=O)N3C[C@H](OC(=O)CCN(C)C)C[C@H]3C(=O)N3CCCC[C@H]3C(=O)N[C@@H](C)C(=O)N3C[C@H](C)C[C@H]3C(=O)O[C@H]2C)c1 was tested, and the growth was 42.4% (inactive). Oc1cc(Nc2ccnc3cc(Cl)ccc23)c2ncccc2c1 was tested, and the growth was 67.9% (inactive). In the case of O=C(Nc1cccc2ccccc12)c1cc2ccccc2cc1O, the growth is reported as 17.1% (inactive). Cn1cc(-c2noc(-c3cn(C)c4ncc(F)cc34)n2)c2cc(Br)ccc21 was tested, and the growth was 80.8% (inactive). For CC(C)c1ccc(C(=O)Nc2nc3ccc(O)cc3s2)cc1, the growth was 29.2% (inactive). For CCN(CC)CCS(=O)(=O)CCNc1ccnc2cc(Cl)ccc12, the growth was 3.54% (active). CCN(CCO)CCC(=O)c1ccc([N+](=O)[O-])cc1 was tested, and the growth was 124% (inactive). In the case of Cc1cc[n+](CCCCCCCCCC[n+]2ccc(C)cc2)cc1, the growth is reported as 99.1% (inactive). In the case of Cn1cc(-c2noc(-c3cn(C)c4ncc(Br)cc34)n2)c2cc(Cl)ccc21, the growth is reported as 68.6% (inactive). COc1cc(/C=C/C(=O)/C=C/c2ccc(-n3ccnc3)cc2)ccc1O was tested, and the growth was 37.1% (inactive). Cn1cc(-c2noc(-c3cn(C)c4ncccc34)n2)c2cc(Cl)ccc21 was tested, and the growth was 99.8% (inactive). In the case of c1coc2occoc=2o1, the growth is reported as 98.9% (inactive).

Reference: PubChem BioAssay (NCI)
